Most compounds without a hit are left out; they make up all but 7.7% or so of the library.
Shh pathway inh: Hedgehog pathway signaling inhibitors, primary screen, luminescence, Shh-LIGHT2 cells, Gli-luciferase; Shh-LIGHT2 Gli-luciferase reporter, 30 h; inhibition, % (test concentration not listed); 22,000 tested, 2.1% active; AID 2313, 2010;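 active means mean inhibition across valid replicates above about 65%, limit read from the data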;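 further: pathway switched on by Shh-conditioned medium diluted 1 in 25 in low serum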
NOMO-1 viab: NOMO-1 AML cell viability reduction, primary screen, STK33 inhibitor project, CellTiter-Glo luminescence; 37,000 tested, 7.5% active; inhibition, % (concentration not given with the values); AID 2330, 2010; NOMO-1 AML viability, 72 h; in the data active means inhibition above about 80%
PD-1 reversal: activators reversing PD-1 mediated T-cell inhibition, primary screen, luminescence, primary human CD4 T cells, PD-L1 beads; CellTiter-Glo 96 h; 29,000 tested, under 10 active; activation, % (test concentration not listed); call rule not given here
A number is an active result; n = inactive; x = no result given.

SMILES	Shh pathway inh	NOMO-1 viab	PD-1 reversal
COC(=O)COc1cccc(NC(=O)c2ccc(Cl)c(Cl)c2)c1	x	108.4	n
Cc1ccc(C(=O)Nc2sc3c(c2C(=O)NCc2ccco2)CCCC3)cc1	x	n	x
C[C@@H]1CN([C@@H](C)CO)C(=O)c2cccc(NC(=O)c3ccc(-c4nccs4)cc3)c2O[C@H]1CN(C)Cc1ccccc1	n	88.2	n
COc1ccc(OC(C)C(=O)Nc2cc(OC)cc(OC)c2)cc1 (configuration not stated)	x	n	n
C[C@H](CO)N1C[C@H](C)[C@H](CN(C)Cc2ccc(Oc3ccccc3)cc2)Oc2c(NC(=O)Nc3cccc4ccccc34)cccc2C1=O	n	122.4	n
COc1ccc(CCC(=O)O)c(O)c1	n	n	n
O=C(CSc1nnc(-c2ccc(Br)cc2)o1)Nc1cc(C(F)(F)F)ccc1Cl	x	n	n
C[C@H](CO)N1C[C@H](C)[C@@H](CN(C)Cc2ccccc2)Oc2c(NC(=O)Nc3ccc4c(c3)OCO4)cccc2C1=O	n	n	n
CCCCC1=NC2(CCCC2)C(=O)N1Cc1ccc(-c2ccccc2-c2nn[nH]n2)cc1	n	n	x
C[C@@H]1CN([C@H](C)CO)C(=O)c2cc(NC(=O)Nc3ccc(C(F)(F)F)cc3)ccc2O[C@H]1CN(C)S(=O)(=O)c1cccs1	x	n	n
O=C(NCCc1ccccc1)c1ccc(-c2ccccc2)cc1	x	n	n
C[C@@H]1CN([C@@H](C)CO)C(=O)Cc2cc(NC(=O)Cc3ccccc3)ccc2O[C@@H]1CN(C)Cc1ccccc1	n	n	n
O=C(Oc1ccccc1OC(=O)c1ccccc1)c1ccccc1	n	115	n
CC1OC(OC2C(O)C(CO)OC(O[C@H]3CC[C@@]4(C)C(CC[C@]5(C)C4CC=C4C6CC(C)(C)CC[C@]6(C(=O)OC6OCC(OC7OCC(O)C(O)C7O)C(O)C6O)CC[C@]45C)C3(C)C)C2O)C(O)C(OC2OCC(O)(CO)C2O)C1O (some centres not stated)	n	122	n
COc1ccc(OC)c(CN2CCN(Cc3cccc([N+](=O)[O-])c3)CC2)c1	x	n	x
CC(C)c1ccc(NC(=O)CSc2n[nH]c(-c3ccc(Cl)cc3)n2)cc1	x	n	n
Cc1cc(C)c(NC(=O)CSc2nc(-c3ccccc3)c(-c3ccccc3)[nH]2)c(C)c1	x	101	n
CC(C)NC(=O)N(C)C[C@H]1OCCCC[C@@H](C)Oc2ccc(NS(=O)(=O)c3cn(C)cn3)cc2C(=O)N([C@H](C)CO)C[C@@H]1C	72	n	n
C[C@H]1CN([C@@H](C)CO)C(=O)c2cccc(NC(=O)c3ccc(-c4nccs4)cc3)c2O[C@H]1CN(C)Cc1ccncc1	n	n	x
C[C@@H]1CN([C@H](C)CO)C(=O)c2cc(N(C)C)ccc2O[C@@H]1CN(C)Cc1ccc(C(=O)Nc2ccccc2N)cc1	x	109.7	n
COc1ccccc1NC(=O)C1=C(C)NC(SCC(N)=O)=C(C#N)C1c1ccccc1 (configuration not stated)	x	n	x
COc1ccc(N2CCc3c(C)c(C#N)c4nc5ccccc5n4c32)cc1	n	114	n
C[C@@H]1CN([C@@H](C)CO)C(=O)c2cccc(NC(=O)Nc3ccccc3)c2O[C@@H]1CN(C)Cc1ccc(Oc2ccccc2)cc1	n	n	x
CCOc1ccccc1NC(=O)C(C)Oc1ccc(OC)cc1 (configuration not stated)	x	105	n
CCn1c(SCC(=O)Nc2ccccc2C(F)(F)F)nnc1-c1cccc(C)c1	x	n	n
SMILES	Shh pathway inh	NOMO-1 viab	PD-1 reversal
Cc1cc(C)cc(N(CC(=O)Nc2ccc(Br)c(Cl)c2)S(C)(=O)=O)c1	x	n	n
CC(C)(C)NC(=O)CSc1nnc(-c2ccccc2Cl)n1-c1ccccc1	x	n	x
CC1OC(OC2C(O[C@H]3OC[C@](O)(CO)[C@H]3O)COC(O[C@@H]3[C@@H](O)[C@@H](O)[C@H](OC4C(OC(=O)[C@]56CCC(C)(C)CC5C5=CCC7[C@@]8(C)C[C@H](O)[C@H](OC9OC(CO)C(O)C(O)C9O)[C@@](C)(CO)C8[C@H](O)C[C@@]7(C)[C@]5(C)CC6)OCC(O)C4O)O[C@H]3C)C2O)C(O)C(O)C1O (some centres not stated)	n	n	n
NC(N)=NC(=O)c1nc(Cl)c(N)nc1N	n	n	x
COC(=O)COc1cccc(NC(=O)c2ccccc2)c1	x	121.7	n
COc1ccc(CCNC(=O)CSc2nc3ccccc3nc2N2CCCC2)cc1OC	n	n	n
O=c1c(O[C@@H]2O[C@H](CO)[C@H](O)[C@H](O)[C@H]2O)c(-c2cc(O)c(O)c(O)c2)oc2cc(O)cc(O)c12	n	x	x
COC(=O)COc1cccc(NC(=O)c2cccc(C)c2)c1	x	121.0	n
C[C@@H]1CN([C@@H](C)CO)C(=O)c2cccc(NC(=O)Nc3ccc4c(c3)OCO4)c2O[C@H]1CN(C)Cc1ccccc1	n	107	n

Screens deposited in PubChem by Broad Institute.
